Test results reported in PubChem BioAssay AID1159580 (chemical genetic matrix, 2015).
Several values for one entry are separate records, joined by “and”; a condition that tells them apart may be missing. Identical values can stand only once. The campaign covered roughly 5,500 compounds. About 2,000 (36%) were called active. Not shown: some 18% with an inconclusive outcome. No stated cut-off is given here; in the data, active means normalized growth mostly below about 0.91 (no sharp cut-off); inconclusive means no clear call, values can overlap the other calls; inactive means mostly above about 0.92. The list shows a part of the results.

Assay: chemical genetic growth profiling, strain panel (AID 1159580);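 further: tested at 20 µM; growth read once vehicle control cultures reached saturation at 30 °C; 1 = growth at the plate median or of vehicle wells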
Details: growth OD

Measured: normalized growth

CC(=O)O[C@@H]1CC[C@@]2(C)C(C[C@@H](OC(C)=O)[C@@]3(C)C4=CC(=O)O[C@@H](c5ccoc5)[C@]4(C)CCC23)C1(C)C (stereo partly drawn)
inactive: S. cerevisiae deletion strains, locus YBR021W, strain FUR4, stronger effect = lower value 1.01 | S. cerevisiae deletion strains, locus YBR229C, strain ROT2, stronger effect = lower value 1.01 | S. cerevisiae deletion strains, locus YCL029C, strain bik1, stronger effect = lower value 0.99 | S. cerevisiae deletion strains, locus YDL035C, strain GPR1, stronger effect = lower value 1.03 | S. cerevisiae deletion strains, locus YDL074C, strain BRE1, stronger effect = lower value 1 | S. cerevisiae deletion strains, locus YDL101C, strain DUN1, stronger effect = lower value 1.01 | S. cerevisiae deletion strains, locus YDL134C, strain PPH21, stronger effect = lower value 1.01 | S. cerevisiae deletion strains, locus YDL185W, strain tfp1, stronger effect = lower value 0.996 | S. cerevisiae deletion strains, locus YDL192W, strain arf1, stronger effect = lower value 1 | S. cerevisiae deletion strains, locus YDR101C, strain arx1, stronger effect = lower value 1 | S. cerevisiae deletion strains, locus YDR162C, strain NBP2, stronger effect = lower value 1.02 | S. cerevisiae deletion strains, locus YDR318W, strain mcm21, stronger effect = lower value 1 | S. cerevisiae deletion strains, locus YDR388W, stronger effect = lower value 1 | S. cerevisiae deletion strains, locus YDR502C, strain sam2, stronger effect = lower value 0.983 | S. cerevisiae deletion strains, locus YEL061C, strain CIN8, stronger effect = lower value 1.02 | S. cerevisiae deletion strains, locus YER110C, stronger effect = lower value 1 | S. cerevisiae deletion strains, locus YER155C, strain BEM2, stronger effect = lower value 1.02 | S. cerevisiae deletion strains, locus YER167W, strain BCK2, stronger effect = lower value 1.02 | S. cerevisiae deletion strains, locus YGL078C, strain dbp3, stronger effect = lower value 0.994 | S. cerevisiae deletion strains, locus YGL086W, strain mad1, stronger effect = lower value 1.02 | S. cerevisiae deletion strains, locus YGL248W, strain PDE1, stronger effect = lower value 0.999 | S. cerevisiae deletion strains, locus YGR135W, strain pre9, stronger effect = lower value 0.973 | S. cerevisiae deletion strains, locus YGR252W, strain gcn5, stronger effect = lower value 0.918 | S. cerevisiae deletion strains, locus YHR030C, strain SLT2, stronger effect = lower value 0.962 | S. cerevisiae deletion strains, locus YHR079C, strain IRE1 (second series), stronger effect = lower value 1 | S. cerevisiae deletion strains, locus YHR079C, strain IRE1, stronger effect = lower value 0.998 | S. cerevisiae deletion strains, locus YHR094C, strain hxt1, stronger effect = lower value 0.998 | S. cerevisiae deletion strains, locus YHR129C, strain ARP1, stronger effect = lower value 1.02 | S. cerevisiae deletion strains, locus YHR200W, strain rpn10, stronger effect = lower value 0.976 | S. cerevisiae deletion strains, locus YIL066C, strain RNR3, stronger effect = lower value 1.03 | S. cerevisiae deletion strains, locus YIL073C, strain SPO22, stronger effect = lower value 0.996 | S. cerevisiae deletion strains, locus YIL125W, strain kgd1, stronger effect = lower value 1 | S. cerevisiae deletion strains, locus YIR030C, strain dcg1, stronger effect = lower value 1 | S. cerevisiae deletion strains, locus YJL095W, strain BCK1, stronger effect = lower value 0.986 and 0.998 | S. cerevisiae deletion strains, locus YJL134W, strain LCB3, stronger effect = lower value 1.02 | S. cerevisiae deletion strains, locus YJL168C, strain set2, stronger effect = lower value 1 | S. cerevisiae deletion strains, locus YJL187C, strain SWE1 (second series), stronger effect = lower value 1 | S. cerevisiae deletion strains, locus YJR066W, strain TOR1, stronger effect = lower value 0.918 | S. cerevisiae deletion strains, locus YKL009W, strain mrt4, stronger effect = lower value 1.05 | S. cerevisiae deletion strains, locus YKL068W, stronger effect = lower value 1 | S. cerevisiae deletion strains, locus YKL085W, strain MDH1 (second series), stronger effect = lower value 1.03 | S. cerevisiae deletion strains, locus YKL085W, strain MDH1, stronger effect = lower value 1.03 | S. cerevisiae deletion strains, locus YKL190W, strain CNB1, stronger effect = lower value 1.02 | S. cerevisiae deletion strains, locus YKR001C, strain vps1, stronger effect = lower value 0.998 | S. cerevisiae deletion strains, locus YLR039C, strain RIC1, stronger effect = lower value 1.04 | S. cerevisiae deletion strains, locus YLR058C, strain SHM2, stronger effect = lower value 1.01 | S. cerevisiae deletion strains, locus YLR102C, strain apc9, stronger effect = lower value 0.998 | S. cerevisiae deletion strains, locus YLR113W, strain HOG1, stronger effect = lower value 0.981 | S. cerevisiae deletion strains, locus YLR268W, strain sec22, stronger effect = lower value 0.99 | S. cerevisiae deletion strains, locus YLR371W, strain rom2, stronger effect = lower value 1.01 | S. cerevisiae deletion strains, locus YLR418C, strain cdc73, stronger effect = lower value 0.909 | S. cerevisiae deletion strains, locus YML016C, strain PPZ1, stronger effect = lower value 1.02 | S. cerevisiae deletion strains, locus YML032C, strain rad52, stronger effect = lower value 1 | S. cerevisiae deletion strains, locus YML124C, strain tub3, stronger effect = lower value 0.999 | S. cerevisiae deletion strains, locus YMR078C, strain ctf18, stronger effect = lower value 1.01 | S. cerevisiae deletion strains, locus YMR223W, strain ubp8, stronger effect = lower value 0.988 | S. cerevisiae deletion strains, locus YMR307W, strain GAS1, stronger effect = lower value 0.953 | S. cerevisiae deletion strains, locus YNL067W, strain RPL9B, stronger effect = lower value 1 | S. cerevisiae deletion strains, locus YNL183C, strain NPR1, stronger effect = lower value 0.931 | S. cerevisiae deletion strains, locus YNL233W, strain BNI4, stronger effect = lower value 0.993 | S. cerevisiae deletion strains, locus YNL250W, strain rad50, stronger effect = lower value 0.992 | S. cerevisiae deletion strains, locus YNL271C, strain bni1, stronger effect = lower value 1 | S. cerevisiae deletion strains, locus YNL298W, strain CLA4, stronger effect = lower value 0.989 | S. cerevisiae deletion strains, locus YNL307C, strain MCK1, stronger effect = lower value 0.993 | S. cerevisiae deletion strains, locus YNR052C, strain pop2, stronger effect = lower value 0.993 | S. cerevisiae deletion strains, locus YOL006C, strain TOP1, stronger effect = lower value 0.986 | S. cerevisiae deletion strains, locus YOL012C, strain htz1 0.707 | S. cerevisiae deletion strains, locus YOL147C, strain pex11, stronger effect = lower value 1 | S. cerevisiae deletion strains, locus YOR061W, strain CKA2, stronger effect = lower value 1.02 | S. cerevisiae deletion strains, locus YOR069W, strain VPS5, stronger effect = lower value 1.02 | S. cerevisiae deletion strains, locus YOR136W, strain idh2, stronger effect = lower value 0.996 | S. cerevisiae deletion strains, locus YOR144C, strain elg1, stronger effect = lower value 1.01 | S. cerevisiae deletion strains, locus YOR184W, strain ser1, stronger effect = lower value 1.01 | S. cerevisiae deletion strains, locus YOR231W, strain MKK1, stronger effect = lower value 0.999 | S. cerevisiae deletion strains, locus YOR316C, strain cot1, stronger effect = lower value 0.999 | S. cerevisiae deletion strains, locus YPL055C, strain LGE1, stronger effect = lower value 0.997 | S. cerevisiae deletion strains, locus YPL256C, strain CLN2, stronger effect = lower value 0.973 | S. cerevisiae deletion strains, locus YPR119W, strain clb2, stronger effect = lower value 1 | S. cerevisiae deletion strains, locus YPR141C, strain kar3, stronger effect = lower value 0.993 | S. cerevisiae deletion strains, locus YPR163C, strain tif3, stronger effect = lower value 0.988 | S. cerevisiae deletion strains, locus YPR167C, strain met16, stronger effect = lower value 0.995 | S. cerevisiae deletion strains, strain wtn01, stronger effect = lower value 0.986 | S. cerevisiae strains, strain wild type, stronger effect = lower value 1.02
